An excerpt weighted towards active compounds, which were near 5.4% of everything screened.
ALR H2O2 inh: human ALR oxidase inhibition via reduced H2O2; P55789; purified ALR, DTT oxidation, H2O2 HRP-luminol luminescence; inhibition, % (no concentration beside the values); 290,000 tested, 3.8% active;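 active = mean replicate inhibition above about 79%, with every replicate also reaching it, limit read from the data; inconclusive = only one of the two criteria met; inactive = mean below limit and not every replicate reaching it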
Target sequence (P55789 whole entry, looked up): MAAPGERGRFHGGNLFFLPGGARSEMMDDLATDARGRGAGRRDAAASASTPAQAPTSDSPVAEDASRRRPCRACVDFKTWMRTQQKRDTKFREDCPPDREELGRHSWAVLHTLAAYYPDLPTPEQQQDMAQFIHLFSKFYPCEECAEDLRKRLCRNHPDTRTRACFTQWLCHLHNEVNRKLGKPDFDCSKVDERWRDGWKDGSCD
Exocytosis inh: blocks lytic granule exocytosis; 360,000 tested, 0.66% active; TALL-104 LAMP-1 surface exposure, flow cytometry; cells stimulated with thapsigargin and PMA; inhibition, % at 10 µM;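 active = inhibition above about 55%, limit read from the data; inconclusive = no clear call, values can overlap the other calls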
JMJD2C inh: blocks human GASC-1 demethylase activity; Q9H3R0; GST-JMJD2C(1-420) H3K9me3 demethylation, DELFIA europium; inhibition, % at 2.35 µM; 330,000 tested, 0.069% active; AID 2099;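 active = more than half of a compound's replicate wells show inhibition beyond 50%, single wells judged on their own value; inconclusive = some, but no more than half, of replicates pass 50% inhibition; inactive = no replicate passes 50% inhibition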;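 also: signal counts dimethyl H3K9 product captured on neutravidin plate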
Target sequence (Q9H3R0 1-420 limits assumed): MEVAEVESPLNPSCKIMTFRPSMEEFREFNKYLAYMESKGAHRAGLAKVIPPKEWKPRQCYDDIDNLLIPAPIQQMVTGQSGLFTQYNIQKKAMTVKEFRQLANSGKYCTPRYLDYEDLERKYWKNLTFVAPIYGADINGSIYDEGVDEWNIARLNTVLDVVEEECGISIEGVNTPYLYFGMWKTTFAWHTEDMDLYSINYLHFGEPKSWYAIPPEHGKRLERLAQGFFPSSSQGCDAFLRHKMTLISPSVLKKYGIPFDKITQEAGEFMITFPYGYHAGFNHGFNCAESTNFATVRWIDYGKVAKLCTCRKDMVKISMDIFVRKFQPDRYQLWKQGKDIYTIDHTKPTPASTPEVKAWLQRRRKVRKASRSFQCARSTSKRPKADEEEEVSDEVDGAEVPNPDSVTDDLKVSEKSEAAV
MIN6 prolif: MIN6 beta-cell proliferation induction. 330,000 tested, 0.29% active. AID 2380. proliferation, % at 10 µM. MIN6 cells proliferation, ATPlite luminescence, 48 h; cells starved in 0.2% serum; 100% = growth in 10% serum;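 active = compounds whose signal lies at least 3.5 SD above the mean of all wells on their plate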
PfM18AAP inh-1: PfM18AAP enzyme inhibition; recombinant PfM18AAP, H-Glu-NHMec fluorogenic cleavage; inhibition, % at 7.35 µM; 290,000 tested, 1.2% active; AID 1822;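 active = inhibition above the campaign mean inhibition over all tested compounds plus 3 SD, cut at about 28% in these data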
SMARCA2 activ: activators of SMARCA2 function; MG213 cells, MMTV-luciferase reporter, dexamethasone, overnight; activation, % at 9.1 µM; 370,000 tested, 1% active; AID 652017; in the data active = activation above about 7.8%
PfM18AAP inh-2: confirmation of Plasmodium falciparum M18 aspartyl aminopeptidase inhibitors. AID 2170. shares compounds with PfM18AAP inh-1. 2,400 tested, 28% active. recombinant PfM18AAP, H-Glu-NHMec fluorogenic cleavage. inhibition, % at 7.35 µM;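 active = mean inhibition over replicate wells above the hit cutoff set for the earlier primary screen, cut at about 29% in these data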
CTSL1 counter: counter-screen for PFM18AAP inhibitors: confirmation of human cathepsin L inhibitors; shares compounds with PfM18AAP inh-1; purified cathepsin L1, Z-Leu-Arg-MCA fluorescence; inhibition, % at 5.96 µM; 2,400 tested, under 10 active;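 active = average inhibition across replicates above the hit cutoff set in the earlier primary screen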
Hits are given with their value; 0 = inactive; ? = inconclusive; - = no result shown.

SMILES	ALR H2O2 inh	Exocytosis inh	JMJD2C inh	MIN6 prolif	PfM18AAP inh-1	SMARCA2 activ	PfM18AAP inh-2	CTSL1 counter
O=C(NC1CCCCCC1)c1ccc[nH]c1=S	92	0	0	0	53	0	0	0
O=C(CSc1nc2[nH]ncc2c(=O)[nH]1)c1ccccc1	0	0	0	0	47.8	0	40.3	0
CCOC(=O)c1c(C)[nH]c(C(=O)CN2C(=O)C(=O)N(CC(C)C)C2=O)c1C	-	0	0	0	0	0	-	-
O=C1CNC(=S)N1CCOc1ccccc1	0	0	0	0	0	0	-	-
O=C(Nc1ccc(Cl)cc1)Nn1cnnc1	-	0	0	0	68	0	57	0
O=C(C1CCCN1S(=O)(=O)c1ccc(Cl)s1)N1CCc2ccccc2C1 (configuration not stated)	-	-	-	-	-	0	-	-
Cc1onc(-c2ccc(Cl)cc2)c1-c1ccn(S(=O)(=O)c2ccccc2)n1	-	-	-	-	-	0	-	-
CCCc1cc(C(N)=O)c(NC(=O)c2cc(C)on2)s1	0	0	0	0	0	-	-	-
O=C(CSc1ncn[nH]1)Nc1ccc([N+](=O)[O-])cc1Br	0	0	0	0	67	0	79	0
O=C(N[C@H](C(=O)N1CCC[C@H]1C(=O)NC1CCCC1)c1ccccc1)C1CC1	-	-	-	-	-	0	-	-
Cc1ccc(-n2ncc3c2CCCC3NC(=O)c2ocnc2C)cc1C (configuration not stated)	0	0	0	0	0	0	-	-
Cc1cccc(N=C2NC(=O)S/C2=C\c2ccco2)c1	0	0	0	0	0	0	-	-
CC(C)N1CCC(N2CCN(Cc3ccc(-c4ccccc4Cl)o3)CC2CCO)CC1 (configuration not stated)	0	0	0	0	0	0	-	-
N=c1c(C(=O)NCc2ccco2)cc2c(=O)n3ccccc3nc2n1C1CCCC1	0	0	0	0	36	0	0	0
COc1ccc2c(c1)S/C(=C\C(=O)c1ccncc1)N2C	0	0	0	0	38.6	0	0	0
O=C(c1cc(F)cc(F)c1)N1CCCC(c2nc(-c3cccs3)no2)C1 (configuration not stated)	-	-	-	-	-	0	-	-
O=C(CSc1nnnn1-c1ccc(F)cc1)c1ccc(O)c(O)c1	97.5	0	0	-	47.4	0	28.1	0
COc1ccc(NC(=S)c2ccc3ccccc3n2)cc1	0	0	0	0	47	-	0	0
COc1ccc(C(=O)/C=C(\C)NCc2ccc3c(c2)OCO3)cc1	0	0	0	0	0	0	-	-
Nc1nc2cc3c(cc2cc1C(=O)NCCc1c[nH]c2ccccc12)OCO3	-	-	-	-	-	0	-	-
Cc1nnsc1C(=O)N1CCCC(Nc2ccc(C(C)C)cc2)C1 (configuration not stated)	0	0	0	0	0	0	-	-
O=C(N[C@H](Cc1ccccc1)C(=O)NCc1ccc(OC(F)(F)F)cc1)[C@H]1O[C@@H](n2ccc(=O)[nH]c2=O)[C@H](O)[C@@H]1O	-	-	-	-	-	0	-	-
NC(N)=N/N=C/c1cccc([N+](=O)[O-])c1O	0	0	0	0	43.3	0	0	0
CCN(CC)C(=O)c1cccc(-c2csc(C(O)c3ccco3)n2)c1 (configuration not stated)	-	0	-	-	-	0	-	-
COC(=O)[C@]12C[C@H](CC(=O)NCc3cccc(C(F)(F)F)c3)C(=O)N(CCC3=CCCCC3)C1=C[C@H](C(C)(C)C)O[C@@H]2C	-	-	-	-	-	0	-	-
SMILES	ALR H2O2 inh	Exocytosis inh	JMJD2C inh	MIN6 prolif	PfM18AAP inh-1	SMARCA2 activ	PfM18AAP inh-2	CTSL1 counter
Cn1cnnc1SCC(=O)c1ccc(O)c(O)c1	99.1	0	0	0	53.3	0	34.9	0
C=Cc1ccc2c(c1)N(C)C(=C)S2	0	0	0	0	47	0	0	0
CS(=O)(=O)c1ccc2c(c1)sc1nc(=O)c(/C=C3/C=CC(=O)C(O)=C3)c(N)n12	90	0	0	0	58	0	62	0
O=C(NC1CCCC1)C(C1CC1)n1c(-c2ccnc3ccccc23)nc2ccccc21 (configuration not stated)	-	0	-	-	-	0	-	-
CCC1C(=NO)C(CC)C(c2ccccc2)NC1c1ccccc1 (configuration not stated)	0	0	0	0	0	0	-	-
O=C(OCc1cn(Cc2ccc(Cl)cc2)nn1)N1CCCC1	-	-	-	-	-	0	-	-
C[C@H]1[C@@H]2C[C@@]3(O[C@H](c4ccccn4)N=C3C[C@@H]1c1ccccc1)N(Cc1ccncc1)C2=O	-	-	-	-	-	0	-	-
NNC(=O)c1c(O)c2cccc3c2n(c1=O)CCC3	-	0	0	0	33.7	0	0	0
O=C(NNc1nc2ccccc2o1)c1ccccc1	0	0	0	0	41.1	0	0	0
Cc1cc(C(=O)N/N=C/c2cn(C)nc2C)c2ccccc2n1	0	0	0	0	0	0	-	-
Cc1cc(C)c2c(=O)n(CC(=O)N3CCC(N4CCCCC4)CC3)sc2n1	0	0	0	0	42.9	0	0	0
Oc1ccc(/C=N/Nc2cc(N3CCCC3)nc(N3CCCC3)n2)cc1	0	0	0	0	0	0	-	-
CC(=O)Nc1sc(NC(=O)c2ccc(Cl)cc2)nc1-c1cccs1	0	0	0	0	0	0	-	-
O=C(Nn1c(O)c(C=C2N=c3ccccc3=N2)sc1=S)c1cccc(Cl)c1	0	0	0	0	53.6	0	0	0
CCCCCn1cnc2c(=S)nc(N)[nH]c21	-	0	0	0	41	0	0	0
Cc1cc(C)n2c(SCC(=O)N(CCC#N)c3ccc4c(c3)OCCO4)nnc2n1	-	0	-	-	-	0	-	-
C[C@H](NC(=O)c1cc2c(cn1)[nH]c1ccccc12)C(=O)O	98	0	0	0	51	0	0	0
O=C(CSc1nc2[nH]ncc2c(=O)[nH]1)N1CCCCC1	-	0	0	-	33.7	0	0	0
O=C(Cc1c[nH]c2ccccc12)NCc1cccs1	0	0	0	0	0	0	-	-
C[C@@H]1CN([C@H](C)CO)C(=O)c2cc(Br)cnc2O[C@H]1CN(C)C(=O)c1ccc(F)cc1	-	-	-	-	-	0	-	-
CNC(=S)NNc1nc(C)cc(C)n1	-	0	0	0	68	0	48	0
CC(=O)Oc1cc2c(s1)CCN(C(C(=O)C1CC1)c1ccccc1F)C2 (configuration not stated)	-	-	-	-	-	0	-	-
S=c1[nH]nc(-c2cc(-c3ccccc3)n[nH]2)n1N=Cc1cccc(OCc2ccccc2)c1	-	-	-	-	-	0	-	-
CN1CCN(C(c2ccc(Cl)cc2)c2cc(Cl)c3cccnc3c2O)CC1 (configuration not stated)	0	0	0	0	0	0	-	-
CC1(C)CC(=O)C=C(Nc2ccccc2NC(=O)c2cc(F)cc(F)c2)C1	-	-	-	-	-	0	-	-
SMILES	ALR H2O2 inh	Exocytosis inh	JMJD2C inh	MIN6 prolif	PfM18AAP inh-1	SMARCA2 activ	PfM18AAP inh-2	CTSL1 counter
CCN1CCc2c(sc(NC(=S)NC(=O)c3ccccc3)c2C#N)C1	0	0	0	0	38	0	0	0
CCOc1ccc(NC(=O)c2sc3nc(N4CCOCC4)c4c(c3c2N)CCCC4)cc1	0	0	?	0	43	0	0	0
CN(C)c1cccc(CNC(=O)c2csc([C@@H]3O[C@H](CO)[C@H](O)[C@H](O)[C@H]3O)n2)c1	-	0	-	-	-	0	-	-
OCC1(CC2CCCCO2)CCN(C/C=C/c2ccccc2)CC1 (configuration not stated)	0	0	0	0	0	0	-	-
NNc1nc(-c2ccccc2Cl)c2cc(Br)ccc2n1	0	0	0	0	32.1	0	0	0
NNc1nnc2c3cc(F)ccc3n(CCc3ccccc3)c2n1	0	0	0	0	44	0	0	0
